Most compounds without a hit are left out; they make up all but 1.6% or so of the library.
KCNQ2 inh – KCNQ2 (rat) channel inhibition; CHO-K1 KCNQ2, FluxOR thallium flux, 20 min; active compounds read low; B-score at 10 µM; actives 1.1% (n = 310,000); AID 2156;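 active = fluorescence ratio B-score at most minus 3 library SDs, with starting brightness B-score within 2 library SDs, cut at about -5.5 in these data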
KCNQ2 pot – KCNQ2 (rat) channel potentiation. O88943. CHO-K1 KCNQ2, FluxOR thallium flux fluorescence; active compounds read high. B-score at 10 µM. actives 0.54% (n = 310,000);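 active = fluorescence ratio B-score at least 3 SD of library B-scores, with initial fluorescence B-score within 3 of them, cut at about 5.3 in these data; same plate scores as AID 2156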;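 note: B-score of peak minus minimum over baseline fluorescence ratio after K+ and Tl+ stimulus; positive B-score means potentiation of KCNQ2 with more thallium influx and brighter signal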
Kir21 conf inh – confirmation of mouse Kir2.1 potassium channel inhibitors; Tl flux remaining, % of negative control (active compounds read low), % at 10 µM; shares compounds with KCNQ2 pot; AID 2032; actives 41% (n = 2,300); Kir2.1-expressing cells, FluxOR thallium flux fluorescence; active compounds read low;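 active = Primary-screen hit whose thallium flux fell at least 3 control SD below untreated wells in both duplicates, with normal baseline fluorescence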;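 note: 0% = blank wells without stimulus and 100% = stimulated no-compound controls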
Target sequence (P35561 whole entry, looked up): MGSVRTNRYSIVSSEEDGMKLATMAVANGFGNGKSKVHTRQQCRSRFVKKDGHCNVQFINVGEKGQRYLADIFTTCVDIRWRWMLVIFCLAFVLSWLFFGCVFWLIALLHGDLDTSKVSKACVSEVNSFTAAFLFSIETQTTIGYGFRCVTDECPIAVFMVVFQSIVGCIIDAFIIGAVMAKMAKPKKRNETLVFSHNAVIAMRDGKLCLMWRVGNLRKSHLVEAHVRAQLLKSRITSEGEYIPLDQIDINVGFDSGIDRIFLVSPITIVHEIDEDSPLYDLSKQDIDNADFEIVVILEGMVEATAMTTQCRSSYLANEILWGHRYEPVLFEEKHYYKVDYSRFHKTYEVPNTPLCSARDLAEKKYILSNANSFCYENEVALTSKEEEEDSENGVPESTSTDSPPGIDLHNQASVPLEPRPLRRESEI
HEK293 Tl flux – parental HEK293 activity in Kir2.1 inhibitor counter-screen; shares compounds with KCNQ2 pot; parental HEK293 cells, FluxOR thallium flux fluorescence; 0% = unstimulated blank wells; FluxOR signal as % of negative control (100 = no effect), % at 10 µM; actives 19% (n = 2,300); AID 2105;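 active = dye signal at least 3 control SD above or below untreated wells in both duplicates, raw fluorescence within 3, either direction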;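 note: percent is based on the flux ratio of peak minus minimum fluorescence over baseline F0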
CHO-K1 ctr – parental CHO-K1 activity in KCNQ2 potentiator counter-screen; shares compounds with KCNQ2 pot; parental CHO-K1 cells, FluxOR thallium flux fluorescence; zero = vehicle mean+3SD, 100% = vehicle-minus-blank window; activity increase over 3SD of controls, % at 10 µM; actives 43% (n = 1,200); AID 2282;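 active = signal rise of at least 3 SD above the untreated control mean, in both duplicate wells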;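 note: counter screen of KCNQ2 potentiator hits so any rise reflects channel-independent effects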
KCNQ1 sel pot – selectivity of KCNQ2 potentiators: effect on human KCNQ1; AID 2283; shares compounds with KCNQ2 pot; actives 28% (n = 1,200); CHO KCNQ1 stable, FluxOR thallium flux fluorescence; beyond 3SD, as % of vehicle-control signal; activation over 3SD threshold, % at 10 µM;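 active = fluorescence ratio rise of at least 3 SD of vehicle wells above their mean, in both replicate wells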;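 note: 0% = vehicle mean plus 3 SD and 100% = vehicle minus unstimulated blank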
KCNQ2 pot confirm – rat KCNQ2 channel potentiator confirmation. shares compounds with KCNQ2 pot. CHO-KCNQ2 cells, FluxOR thallium flux fluorescence. potentiation, less the hit threshold, % at 10 µM. actives 68% (n = 1,200);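 active = fluorescence ratio rising 3 SD or more over the vehicle control mean in both replicates, plus primary screen hit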;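 note: peak minus minimum thallium fluorescence divided by baseline after K/Tl stimulus; 0% = vehicle mean plus 3 SD and 100% = vehicle minus unstimulated blank difference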
Kir2-1 sel – selectivity of KCNQ2 potentiators: effect on mouse Kir2.1. AID 2345. activity over 3SD threshold, % at 10 µM. HEK293 Kir2.1, FluxOR thallium flux fluorescence. shares compounds with KCNQ2 pot. actives 2% (n = 1,200);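 active = fluorescence ratio rise of at least 3 SD above the vehicle-control mean, seen in both replicates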;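 note: 0% = vehicle mean plus 3 SD and 100% = vehicle minus no-stimulus blank window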
KCNQ2 W236L pot – KCNQ2 potentiators acting on retigabine-insensitive rat KCNQ2 W236L mutant; AID 2558; current increase over 3SD of negative controls (%), active compounds read high, % at 25 µM; CHO KCNQ2-W236L, automated patch clamp current; shares compounds with KCNQ2 pot; actives 10% (n = 940);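 active = current increase at least 3 SD of the untreated controls above them in both duplicate recordings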
* = called active by the depositor.

What do the screens show for `CCOc1ccc(-n2c(SCC(=O)Nc3cc(OC)c([N+](=O)[O-])cc3C)nc3ccccc32)cc1`?
KCNQ2 inh: inactive; KCNQ2 pot: 0.03

Results for Cc1cc(NC(=O)COC(=O)CSc2nc3cc(Cl)ccc3n2Cc2ccccc2)no1 ?
KCNQ2 inh: inactive; KCNQ2 pot: 0.06

What do the screens show for `OC(CNCc1ccco1)Cn1c2ccccc2c2ccccc21` (configuration not stated)?
KCNQ2 inh: inactive; Kir21 conf inh: 72.5%*; HEK293 Tl flux: inactive

What do the screens show for `Cc1cc(Cl)ccc1OCC(=O)NCCC(=O)O`?
KCNQ2 inh: inactive; KCNQ2 pot: 1.02

How did CCn1c(=S)[nH]c2scc(-c3cccs3)c2c1=O do in these assays?
KCNQ2 inh: inactive; KCNQ2 pot: 18.3*; Kir21 conf inh: inactive; HEK293 Tl flux: 508.0%*; CHO-K1 ctr: 3.7*; KCNQ1 sel pot: -18.4; KCNQ2 pot confirm: 94.1*; Kir2-1 sel: 1.6*; KCNQ2 W236L pot: inactive

What do the screens show for `O=C(O)CN1C(=O)/C(=C2\C(=O)N(Cc3ccccc3Cl)c3ccccc32)SC1=S`?
KCNQ2 inh: inactive; KCNQ2 pot: 6.15*; Kir21 conf inh: inactive; HEK293 Tl flux: inactive; CHO-K1 ctr: -10.9; KCNQ1 sel pot: -11.0; KCNQ2 pot confirm: -21.1; Kir2-1 sel: -42.2

How did Cc1cc(C)n(C(=O)CN2C(=O)COc3ccccc32)n1 do in these assays?
KCNQ2 inh: inactive; KCNQ2 pot: 0.34

How did O=C(O)c1cc(NN=Nc2ccc(Br)cc2)cc([N+](=O)[O-])c1 do in these assays?
KCNQ2 inh: inactive; KCNQ2 pot: 7.43*; Kir21 conf inh: inactive; HEK293 Tl flux: inactive; CHO-K1 ctr: -2.2; KCNQ1 sel pot: 33.0*; KCNQ2 pot confirm: 16.3*; Kir2-1 sel: -38.0; KCNQ2 W236L pot: inactive

What do the screens show for `CCCc1cc(C(=O)N2CCCN(C)CC2)cs1`?
KCNQ2 inh: inactive; KCNQ2 pot: 1.61

Results for Cc1nn(-c2ccc(Cl)cc2)c2sc(C(=O)c3c(N)n(C)c(=O)n(C)c3=O)cc12 ?
KCNQ2 inh: inactive; KCNQ2 pot: 0.12; Kir21 conf inh: inactive; HEK293 Tl flux: inactive

What do the screens show for `CCC[C@@H]1C[C@@]1(CCC)[C@@H](NP(=O)(c1ccccc1)c1ccccc1)c1ccc(C(=O)OC)cc1`?
KCNQ2 inh: inactive

How did O=C(O)c1ccccc1Nc1ccnc(Cl)n1 do in these assays?
KCNQ2 inh: inactive; KCNQ2 pot: 0.71

Results for CCOc1cc(CNCc2ccccn2)cc(Cl)c1OCC ?
KCNQ2 inh: inactive

How did COc1ccc(CN2C(=O)CN=C2Nc2cc(C)ccc2C)cc1 do in these assays?
KCNQ2 inh: inactive; KCNQ2 pot: 14.6*; Kir21 conf inh: inactive; HEK293 Tl flux: inactive; CHO-K1 ctr: 0.6*; KCNQ1 sel pot: 9.2*; KCNQ2 pot confirm: -32.9; Kir2-1 sel: -41.1

Results for O=C(NCCNS(=O)(=O)c1ccccc1)N1CCOCC1 ?
KCNQ2 inh: inactive; KCNQ2 pot: 1.75

Results for COc1ccc(C(=O)NNC(=O)C(=O)Nc2ccc(C)cc2)cc1 ?
KCNQ2 inh: inactive; KCNQ2 pot: 27.8*; Kir21 conf inh: inactive; HEK293 Tl flux: 234.0%*; CHO-K1 ctr: 5.7*; KCNQ1 sel pot: -5.9; KCNQ2 pot confirm: 7.6*; Kir2-1 sel: -28.8; KCNQ2 W236L pot: inactive

How did S=C(NCc1cccs1)Nc1ccccc1Cl do in these assays?
KCNQ2 inh: inactive; KCNQ2 pot: 1.25

What do the screens show for `O=C(NC(=Nc1nc2ccccc2o1)NC(=O)c1ccccc1)c1ccccc1`?
KCNQ2 inh: inactive

Results for Cc1cc(-c2n[nH]c(=S)n2Cc2ccccc2)cs1 ?
KCNQ2 inh: inactive

Results for Cc1cc(=O)n2c3ccccc3n(CC(O)CN3CCCCC3)c2c1C#N (configuration not stated) ?
KCNQ2 inh: inactive; KCNQ2 pot: 0.76

Results for CN1C(CC(=O)Nc2ccc(Cl)cc2Cl)c2ccccc2CC1(C)C (configuration not stated) ?
KCNQ2 inh: inactive

What do the screens show for `C/C(N)=C(/C#N)C(=O)COC(=O)CC1CCCC1`?
KCNQ2 inh: inactive

How did O=C(Cc1cccc(F)c1)Nc1ccc2c(c1)CCC2 do in these assays?
KCNQ2 inh: inactive; KCNQ2 pot: 5.5*; Kir21 conf inh: inactive; HEK293 Tl flux: inactive; CHO-K1 ctr: 3.6*; KCNQ1 sel pot: -12.9; KCNQ2 pot confirm: 21.3*; Kir2-1 sel: -25.2; KCNQ2 W236L pot: inactive

What do the screens show for `CCOC(=O)c1c(NC(=O)c2ccccc2C(=O)O)sc2c1CCC2`?
KCNQ2 inh: inactive; KCNQ2 pot: 1.7

Results for CCCCNC(=O)CNC(=S)N(Cc1ccc(C)cc1)Cc1ccco1 ?
KCNQ2 inh: inactive; KCNQ2 pot: 0.59

What do the screens show for `CCOC(=O)C1=C(C)NC(C)=C(C(=O)OCC)C1c1cn(-c2ccccc2)nc1-c1ccco1`?
KCNQ2 inh: inactive; KCNQ2 pot: 11.4*; Kir21 conf inh: inactive; HEK293 Tl flux: inactive; CHO-K1 ctr: 16.8*; KCNQ1 sel pot: 85.5*; KCNQ2 pot confirm: -12.1; Kir2-1 sel: -16.8

Results for CC(=O)Nc1cccc(OCC(=O)Nc2ccccc2)c1 ?
KCNQ2 inh: inactive; KCNQ2 pot: 1.05

What do the screens show for `COc1ccccc1C1SCCN1S(C)(=O)=O` (configuration not stated)?
KCNQ2 inh: inactive

How did OCCCn1c(C2CCCN2c2nc(-c3ccc(F)cc3)cs2)nc2cc(Cl)c(N3CCCCC3)cc21 (configuration not stated) do in these assays?
KCNQ2 inh: inactive; KCNQ2 pot: 10.4*; Kir21 conf inh: inactive; HEK293 Tl flux: inactive; CHO-K1 ctr: -12.6; KCNQ1 sel pot: -7.9; KCNQ2 pot confirm: 54.9*; Kir2-1 sel: -25.4; KCNQ2 W236L pot: inactive

Results for Cc1ccc(C2CC2C(=O)NNC(=S)Nc2cccc(C)c2)cc1 (configuration not stated) ?
KCNQ2 inh: inactive; KCNQ2 pot: 9.2*; Kir21 conf inh: inactive; HEK293 Tl flux: inactive; CHO-K1 ctr: -4.1; KCNQ1 sel pot: -12.2; KCNQ2 pot confirm: 64.4*; Kir2-1 sel: -54.5; KCNQ2 W236L pot: inactive

Results for CC(C)NC(=O)CSc1nc(Cc2ccccc2)nc2ccccc12 ?
KCNQ2 inh: inactive

How did Cc1ccccc1-n1c(SCC(=O)O)nc2sc3c(c2c1=O)CCCC3 do in these assays?
KCNQ2 inh: inactive
